Compound activity from PubChem.
Only a selection was taken, and hits are over-represented in it overall.
Cav32 inh: human Cav3.2 channel inhibition, primary screen | O95180 | Cav3.2-expressing cells, Fluo-4 calcium fluorescence FDSS; hits give low values | B-score at 10 µM | 100,000 tested, 4% active | AID 449739;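 active = single-dose well whose peak fluorescence ratio is a statistical outlier from its plate by either plate-standardised score or position-corrected B-score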
CD11b adhes enh: CD11b/CD18-fibrinogen binding enhancement; P05107+P11215; K562 CD11b/CD18 adhesion to fibrinogen, ATPlite luminescence; activation, % at 10 µM; 93,000 tested, 0.07% active; AID 1499;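 active = 10 µM primary screen giving 50% or more activity, confirmed by 40% or more on retest at that dose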
Ecoli WT expand: blocks growth of wild type E. coli BW25113; OD600 absorbance; growth inhibition, % at 100 µM; 98,000 tested, 0.15% active; AID 710;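 active = growth inhibition above about 50% at one test dose, limit read from the data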;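 also: growth measured after 20 h incubation at 37 °C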
Mac1 fbg inh: inhibitors of human CD11b/CD18 binding to fibrinogen | P05107+P11215 | K562 CD11b/CD18 adhesion to fibrinogen, ATPlite luminescence; Mn2+ added to activate the integrin | inhibition, % at 10 µM | 93,000 tested, 0.54% active;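 active = primary inhibition of 50% or more at 10 µM, then 40% or more on retest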
Numbers without * were called inactive; . = not tested or not shown.

SMILES	Cav32 inh	CD11b adhes enh	Ecoli WT expand	Mac1 fbg inh
O=C(Nc1ccc(F)c(Cl)c1)c1ccc2c(=O)n3c(nc2c1)CCCCC3	-7.67*	-3.5	-3.0	-20.8
CC1CN(c2oc(COc3ccc(Cl)cc3Cl)nc2C#N)CC(C)O1 (centres undefined)	-4.71*	.	-12.0	.
Cc1ccc(S(=O)(=O)N[C@H](C(=O)OCn2nnc3ccccc3c2=O)C(C)C)cc1	-3.77*	-2.3	-7.0	0.1
Cc1ccc(-n2nnnc2SCC(=O)c2cc(C)n(CC3CCCO3)c2C)cc1 (centres undefined)	-1.49	-2.9	.	-2.3
Cc1ccc(NC(=O)c2cnn(-c3ccccc3)c2NC(=O)c2ccco2)cc1C	-0.987	-0.6	-12.0	3.0
O=C(NC1CC1)C1=C[C@@H](c2coc3ccccc3c2=O)C[C@@H](OCCCCO)O1	1.52	.	.	.
COC(=O)c1ccc(O)c(Sc2cc(C(=O)OC)ccc2O)c1	.	-7.0	21.0	97.8*
CCOc1ccc2c(c1)C(c1ccccc1)=NNC(c1ccccc1)=N2	0.511	.	.	.
Cc1ccc(S(=O)(=O)N(C(=O)c2ccncc2)c2ccc(OC(=O)c3ccncc3)c3ccccc23)c(C)c1	-2.28	-0.9	-2.0	72.1*
COc1ccc(NC(=O)CN(c2ccccc2)S(=O)(=O)N(C)C)cc1OC	-0.465	10.3	-1.0	-10.8
C=CCCCCCCCCc1nc(=S)[nH][nH]1	-5.19*	-2.9	10.0	1.0
O=[N+]([O-])c1ccc(O)c(/C=N/n2cnc3ccccc32)c1	.	-8.1	.	103.6*
Cc1ccccc1N(C(=O)Cn1nnc(-c2cccs2)n1)C(C(=O)NCCC(C)C)c1ccco1 (centres undefined)	-3.54*	.	-1.0	.
CCC1=NN2C(=N)/C(=C\c3ccc(SCc4ccco4)o3)C(=O)N=C2S1	-1.34	-1.3	-17.0	9.7
N#Cc1nc(COc2ccc(Cl)cc2)oc1N1CCCCCC1	-5.02*	6.2	-1.0	6.2
CCNc1oc(COc2cccc(C)c2)nc1C#N	-0.207	-2.3	-4.0	-2.8
Cc1cccc(Cn2c(=O)c3c(nc4n3CCCN4Cc3ccccc3)n(C)c2=O)c1	-3.96	-0.1	-4.0	18.4
O=C(COC(=O)[C@H](Cc1ccccc1)NS(=O)(=O)c1ccccc1F)NC1CCCCC1	-4.94*	-4.9	6.0	6.5
Cc1ccc(-c2noc(CN(C(=O)CCCCCN3C(=O)c4ccccc4C3=O)C(C)C)n2)cc1	-4.85*	-4.5	-16.0	-8.3
CC(C)NC(=O)C1(c2ccccc2)CC1(Cl)Cl (centres undefined)	.	-2.3	.	-15.2
Cc1ccc(-c2noc(CCC(=O)NCCc3ccccc3Cl)n2)cc1	-2.59	.	-1.0	.
CCOC(=O)c1c(NC(=O)C(C)N2CCN(C(=O)c3ccco3)CC2)sc2c1CCCC2 (centres undefined)	.	4.6	6.0	-12.7
CCn1c(SCC(N)=O)nc2c(c1=O)C1(CCCC1)Cc1ccccc1-2	-0.273	3.4	8.0	-5.8
COc1cc(OC)cc(-c2nnc(SCC(=O)N3c4ccccc4Sc4ccccc43)o2)c1	-2.7	.	.	.
C=CCn1c(NC(=O)c2ccccc2Cl)c(C#N)c2nc3ccccc3nc21	-7.05*	-8.2	0.0	96.6*
SMILES	Cav32 inh	CD11b adhes enh	Ecoli WT expand	Mac1 fbg inh
Nc1ccccc1CNc1nc(NCCO)nc2c1ncn2CCN1CCOCC1	0.505	.	.	.
Cc1noc(C)c1COc1ccc(C(=O)OCC(=O)NC23CC4CC(CC(C4)C2)C3)cc1	-0.25	0.7	0.0	55.9*
OCCCc1nc2n(n1)C(c1cccs1)C=C(c1ccc(Br)cc1)N2 (centres undefined)	-7.94*	0.7	-2.0	-6.0
O=C(Cn1nc(Cc2cccnc2)c2ccccc2c1=O)N1CCN(c2ccccn2)CC1	-3.31*	1.3	4.0	-9.7
Cc1ccc2cc(CN(Cc3ccco3)C(=O)NCc3ccccc3)c(=O)[nH]c2c1C	-4.32*	2.0	-4.0	0.8
CC/C(O)=C1\C(=O)CC(c2ccccc2)CC1=NCCc1c(C)[nH]c2ccc(C)cc12 (centres undefined)	-4.59*	.	.	.
CC12CN(S(=O)(=O)c3ccccc3)CC(C)(CN(S(=O)(=O)c3ccccc3)C1)C2	0.00622	3.2	-7.0	-39.0
Cc1ccccc1CSCCNC(=O)CCSc1ccccc1	-6.07*	3.9	-2.0	15.1
CCCN1C2CCCC1CC(NC(=O)Nc1ccc(C(C)C)cc1)C2 (centres undefined)	-4.9*	.	.	.
CC(=O)Nc1cc2c(cc1C(C)=O)OCCO2	.	-5.0	2.0	-21.4
COC(=O)c1ccccc1S(=O)(=O)N1Cc2cc([N+](=O)[O-])ccc2Oc2ccccc21	-3.03	-1.2	-12.0	7.8
Clc1ccc(CN(CC2CCCO2)C(c2cccs2)c2nnnn2C2CCCC2)cc1 (centres undefined)	-8.09*	.	-16.0	.
CCOC(=O)CSc1nnc([C@H](Cc2ccccc2)NC(=O)OC(C)(C)C)o1	-0.562	-5.7	-1.0	20.0
COc1ccc(Br)cc1C(=O)Nc1nnn(C)n1	0.9	-6.1	-5.0	4.2
O=C(O)CCn1cc(/C=C\C(=O)c2ccc(Cl)cc2)c(-c2cccc(Br)c2)n1	.	25.3	.	53.0*
Cc1ccccc1C(=O)Nc1nc2n(n1)C(c1ccccc1)CC(=O)N2 (centres undefined)	-0.392	-2.1	0.0	-5.4
C1=Nc2c(Nc3ccccc3)ncnc2Oc2ccccc21	-1.83	3.5	-1.0	-11.5
COc1cc(C(=O)NC2CC3CCCC(C2)N3CC(=O)Nc2ccccc2)cc(OC)c1OC (centres undefined)	4.41*	-2.1	1.0	-2.6
Cc1cc(NC(=O)CCC(=O)N(Cc2cccs2)C(C(=O)NC2CCCC2)c2cccnc2)no1 (centres undefined)	1.73	.	-2.0	.
CCC(CC)C(=O)Nc1ccc(Cl)c(Cl)c1	-5.17*	-1.0	13.0	-2.9
CC(C(=O)N1CCN(c2ccc(Cl)cc2)CC1)c1ncc(C(F)(F)F)cc1Cl (centres undefined)	-2.11	.	-11.0	.
CC(NC(=O)C1CCCCC1)C(c1cccs1)N1CCN(C)CC1 (centres undefined)	0.624	.	.	.
Cc1ccccc1NC(=O)c1ccc(-c2ccc(Cl)cc2Cl)o1	-7.49*	-6.6	-24.0	32.0
O=c1c2ccc(Cl)cc2nc(-c2cccc(C(F)(F)F)c2)n1O	-5.85*	-7.7	28.0	69.1*
O=C1N=C(N2CCCCC2)SC1=C1CCCCC1	0.0886	-5.3	1.0	4.9
SMILES	Cav32 inh	CD11b adhes enh	Ecoli WT expand	Mac1 fbg inh
c1ccc(Oc2nc(NCc3ccco3)nc(NCc3ccco3)n2)cc1	-0.751	-1.7	-7.0	45.4
Cc1ccccc1N1CCN(C(=O)c2ccc(Oc3ccc(C(F)(F)F)cn3)cc2)CC1	-5.97*	3.9	-19.0	1.9
CCC1=C(OC(=O)N(CC)CC)N2C(=O)OC(=NCCOC)[C@]2(Cc2ccccc2)[C@H]2C1=CC[C@H]1C(=O)N(C)C(=O)[C@H]12	0.0336	.	.	.
O=C(CCc1nc(-c2ccccc2F)no1)NCCc1ccccc1Cl	-7.78*	2.9	6.0	-10.8
CCCOc1ccccc1N/C(=N/c1nc(C)cc(C)n1)NC(=O)COc1ccc(OC)cc1	-4.96*	2.0	-18.0	-17.7
O=S(=O)(Nc1nc2ccccc2nc1N1CCN(c2ccccn2)CC1)c1ccc(Cl)cc1	-4.7*	-12.9	-4.0	102.2*
Cc1nn(C(C)C(=O)NNC(=S)Nc2ccc(F)cc2)c(C)c1[N+](=O)[O-] (centres undefined)	-0.838	0.2	2.0	-4.4
COC(=O)C1=C(C)NC(C)=C(C(=O)OC)C1c1cc2ccc(C)cc2[nH]c1=O	-0.234	-0.8	3.0	-3.0
COc1ccc(N2CCN(c3oc(COc4ccccc4Cl)nc3C#N)CC2)cc1	-2.31	1.6	-36.0	-1.0
